Measurements as given in the supplement of paper PMC9801561.
± gives the standard deviation of the averaged measurements.

What follows are compounds tested on Escherichia coli Nissle 1917 (assay: area under OmniLog respiration curve over 48 h (OmniLog units x h); higher = more growth / nutrient utilisation; extreme values may be limits of the assay). Settings: nutrient role: sole phosphorus source (pyruvate carbon); incubation: 48 h, 37 °C.
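For DuctApe activity index of respiration/growth curve (0 no growth to 9 maximum) in this document: biolog PM4 phosphorus and sulfur plates, tetrazolium violet dye reduction read in the OmniLog every 15 min, kinetic curves scored by DuctApe, each plate run in triplicate.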

| Structure (SMILES) | area under OmniLog respiration curve |
| --- | --- |
| O=P(O)(O)CP(=O)(O)O [Methylene Diphosphonic acid] | 618 ± 470 |
| O=C(O)C(O)COP(=O)(O)O [D-3-Phospho-Glyceric acid] | 9300 ± 690 |
| N[C@@H](Cc1ccc(OP(=O)(O)O)cc1)C(=O)O [O-Phospho-L-Tyrosine] | 8920 ± 320 |
| O=P(O)(O)OC[C@H]1OC(O)C[C@@H](O)[C@@H]1O (stereo partly drawn) [2-Deoxy-D-Glucose 6-Phosphate] | 4.72 |
| O=P(O)(O)O[C@H]1O[C@H](CO)[C@@H](O)[C@H](O)[C@@H]1O [D-Mannose-1-Phosphate] | 9100 ± 340 |
| NC(Cc1ccc(OP(=O)(O)O)cc1)C(=O)O (stereo in doubt) [O-Phospho-D-Tyrosine] | 9640 ± 360 |

Same assay, conditions: nutrient role: sole sulfur source (pyruvate carbon); incubation: 48 h, 37 °C

| Structure (SMILES) | area under OmniLog respiration curve |
| --- | --- |
| NC(N)=S [Thiourea] | 4830 ± 410 |
| CCCCS(=O)(=O)O [Butane Sulfonic acid] | 7820 ± 190 |
| O=S(O)(O)=S [Thiosulfate] | 6770 ± 170 |
| Nc1ccc(S(=O)(=O)O)cc1 [p-Aminobenzene Sulfonic acid] | 550 ± 470 |
| N[C@@H](CS(=O)(=O)O)C(=O)O [L-Cysteic acid] | 5920 ± 240 |

The compounds below were run on Escherichia coli Nissle 1917 (assay: DuctApe activity index of respiration/growth curve (0 no growth to 9 maximum) (index 0-9); higher = more growth / nutrient utilisation, active = 3 or more; extreme values may be limits of the assay). Settings: nutrient role: C-Source, carbohydrate; incubation: 48 h, 37 °C.

| Structure (SMILES) | DuctApe activity index |
| --- | --- |
| OC[C@H]1OC(O)[C@H](O)[C@@H](O)[C@@H]1O (stereo partly drawn) [a-D-Glucose] | 7.67 (active) |
| CO[C@H]1O[C@H](CO)[C@@H](O)[C@H](O)[C@@H]1O [a-Methyl-D-Mannoside] | 0 (inactive) |
| OC[C@H]1O[C@H](O[C@H]2[C@H](O)[C@@H](O)[C@H](O)O[C@@H]2CO)[C@H](O)[C@@H](O)[C@@H]1O [Maltose] | 7.67 (active) |
| OCC1(O)OC[C@@H](O)[C@H](O)[C@@H]1O (stereo partly drawn) [D-Tagatose] | 7.33 (active) |
| CO[C@@H]1OC[C@@H](O)[C@H](O)[C@H]1O [b-Methyl-D-Xyloside] | 0 (inactive) |
| O[C@@H]1[C@@H](O)[C@@H](O)CO[C@H]1O [L-Arabinose] | 8 (active) |
| OC[C@H]1OC(O)[C@H](O)[C@@H](O)[C@H]1O (stereo partly drawn) [D-Galactose] | 7.67 (active) |
| CO[C@@H]1O[C@H](CO)[C@H](O)[C@H](O)[C@H]1O [b-Methyl-D-Galactoside] | 7 (active) |
| CO[C@H]1O[C@H](CO)[C@@H](O)[C@H](O)[C@H]1O [a-Methyl-D-Glucoside] | 0 (inactive) |
| O[C@@H]1[C@H](O)[C@H](O)CO[C@H]1O [D-Ribose] | 8.67 (active) |

Same assay, conditions: nutrient role: C-Source, carboxylic acid; incubation: 48 h, 37 °C

| Structure (SMILES) | DuctApe activity index |
| --- | --- |
| O=C(O)C[C@H](O)C(=O)O [L-Malic acid] | 8.67 (active) |
| CC[C@H](O)C(=O)O [a-Hydroxybutyric acid] | 4 (active) |
| O=C(O)C[C@@H](O)C(=O)O [D-Malic acid] | 5.33 (active) |
| O=C1O[C@@H]([C@H](O)CO)[C@H](O)[C@H]1O [D-Galactonic acid-g-Lactone] | 8.33 (active) |
| O=C1O[C@H](CO)[C@@H](O)[C@H]1O [D-Ribono-1,4-Lactone] | 0 (inactive) |
| O=C(O)Cc1cccc(O)c1 [m-Hydroxyphenyl Acetic acid] | 0.667 (inactive) |
| O=C(O)C(O)C(O)C(=O)O (configuration not stated) [m-Tartaric acid] | 0 (inactive) |
| O=C(O)CC(CC(=O)O)C(=O)O [Tricarballylic acid] | 0 (inactive) |

Same assay, conditions: nutrient role: sole nitrogen source (pyruvate carbon); incubation: 48 h, 37 °C

| Structure (SMILES) | DuctApe activity index |
| --- | --- |
| CC(O)C(N)=O (racemic) [DL-Lactamide] | 0 (inactive) |
| N[C@@H](Cc1ccc(O)cc1)C(=O)O [L-Tyrosine] | 2.33 (inactive) |
| Nc1nc2c(ncn2[C@@H]2O[C@H](CO)[C@@H](O)[C@H]2O)c(=O)[nH]1 [Guanosine] | 0.333 (inactive) |
| NO [Hydroxylamine] | 0 (inactive) |
| NC(N)=O | 0 (inactive) |
| CSCC[C@H](N)C(=O)N[C@@H](C)C(=O)O | 7 (active) |
| NCCO [Ethanolamine] | 0 (inactive) |

Same assay, conditions: nutrient role: sole phosphorus source (pyruvate carbon); incubation: 48 h, 37 °C

| Structure (SMILES) | DuctApe activity index |
| --- | --- |
| O=P(O)(O)CP(=O)(O)O [Methylene Diphosphonic acid] | 0.667 (inactive) |
| O=C(O)C(O)COP(=O)(O)O [D-3-Phospho-Glyceric acid] | 8.67 (active) |
| N[C@@H](Cc1ccc(OP(=O)(O)O)cc1)C(=O)O [O-Phospho-L-Tyrosine] | 8.67 (active) |
| O=P(O)(O)OC[C@H]1OC(O)C[C@@H](O)[C@@H]1O (stereo partly drawn) [2-Deoxy-D-Glucose 6-Phosphate] | 0 (inactive) |
| O=P(O)(O)O[C@H]1O[C@H](CO)[C@@H](O)[C@H](O)[C@@H]1O [D-Mannose-1-Phosphate] | 9 (active) |
| NC(Cc1ccc(OP(=O)(O)O)cc1)C(=O)O (stereo in doubt) [O-Phospho-D-Tyrosine] | 9 (active) |

Same assay, conditions: nutrient role: sole sulfur source (pyruvate carbon); incubation: 48 h, 37 °C

| Structure (SMILES) | DuctApe activity index |
| --- | --- |
| NC(N)=S [Thiourea] | 6.33 (active) |
| CCCCS(=O)(=O)O [Butane Sulfonic acid] | 8 (active) |
| O=S(O)(O)=S [Thiosulfate] | 7 (active) |
| Nc1ccc(S(=O)(=O)O)cc1 [p-Aminobenzene Sulfonic acid] | 0 (inactive) |
| N[C@@H](CS(=O)(=O)O)C(=O)O [L-Cysteic acid] | 7 (active) |
